From PubChem BioAssay AID1159580 (chemical genetic matrix, 2015)
About 2,000 (36%) of roughly 5,500 compounds were called active. About 18% were inconclusive and are not listed. No stated cut-off is given here; in the data, active means normalized growth mostly below about 0.91 (no sharp cut-off); inconclusive means no clear call, values can overlap the other calls; inactive means mostly above about 0.92. The list shows a part of the results.

Experiment: chemical genetic growth profiling, strain panel (AID 1159580);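 further: tested at 20 µM; growth read once vehicle control cultures reached saturation at 30 °C; 1 = growth at the plate median or of vehicle wells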
Conditions: growth OD

Measured: normalized growth

OC[C@H]1O[C@@H](O[C@@H]2[C@@H](CO)O[C@](O)(CO)[C@H]2O)[C@H](O)[C@@H](O)[C@H]1O
inactive: S. cerevisiae deletion strains, locus YKL009W, strain mrt4, stronger effect = lower value 1 | S. cerevisiae deletion strains, locus YKL068W, stronger effect = lower value 0.987 | S. cerevisiae deletion strains, locus YKL085W, strain MDH1 (second series), stronger effect = lower value 0.976 | S. cerevisiae deletion strains, locus YKL085W, strain MDH1, stronger effect = lower value 0.976 | S. cerevisiae deletion strains, locus YKL160W, strain elf1, stronger effect = lower value 1 | S. cerevisiae deletion strains, locus YKR001C, strain vps1, stronger effect = lower value 1.01 | S. cerevisiae deletion strains, locus YKR026C, strain gcn3, stronger effect = lower value 1.01 | S. cerevisiae deletion strains, locus YKR091W, strain srl3, stronger effect = lower value 1.01 | S. cerevisiae deletion strains, locus YLL001W, strain dnm1, stronger effect = lower value 0.999 | S. cerevisiae deletion strains, locus YLL026W, stronger effect = lower value 1.01 | S. cerevisiae deletion strains, locus YLL041C, strain sdh2, stronger effect = lower value 1.01 | S. cerevisiae deletion strains, locus YLR027C, strain aat2, stronger effect = lower value 1.01 | S. cerevisiae deletion strains, locus YLR039C, strain RIC1, stronger effect = lower value 0.968 | S. cerevisiae deletion strains, locus YLR058C, strain SHM2, stronger effect = lower value 0.986 | S. cerevisiae deletion strains, locus YLR102C, strain apc9, stronger effect = lower value 0.981 | S. cerevisiae deletion strains, locus YLR113W, strain HOG1, stronger effect = lower value 1.02 | S. cerevisiae deletion strains, locus YLR221C, strain rsa3, stronger effect = lower value 1 | S. cerevisiae deletion strains, locus YLR258W, strain gsy2, stronger effect = lower value 0.998 | S. cerevisiae deletion strains, locus YLR262C, strain YPT6 (second series), stronger effect = lower value 1.03 | S. cerevisiae deletion strains, locus YLR262C, strain YPT6, stronger effect = lower value 1.03 | S. cerevisiae deletion strains, locus YLR268W, strain sec22, stronger effect = lower value 0.972 | S. cerevisiae deletion strains, locus YLR320W, strain mms22, stronger effect = lower value 0.996 | S. cerevisiae deletion strains, locus YLR330W, strain CHS5, stronger effect = lower value 0.994 | S. cerevisiae deletion strains, locus YLR342W, strain FKS1 (second series), stronger effect = lower value 0.994 | S. cerevisiae deletion strains, locus YLR342W, strain FKS1, stronger effect = lower value 1.02 | S. cerevisiae deletion strains, locus YLR357W, strain rsc2, stronger effect = lower value 0.995 | S. cerevisiae deletion strains, locus YLR370C, strain arc18, stronger effect = lower value 1.02 | S. cerevisiae deletion strains, locus YLR371W, strain rom2, stronger effect = lower value 0.974 | S. cerevisiae deletion strains, locus YLR384C, strain iki3, stronger effect = lower value 1.01 | S. cerevisiae deletion strains, locus YLR418C, strain cdc73, stronger effect = lower value 0.954 | S. cerevisiae deletion strains, locus YML016C, strain PPZ1, stronger effect = lower value 0.993 | S. cerevisiae deletion strains, locus YML032C, strain rad52, stronger effect = lower value 0.988 | S. cerevisiae deletion strains, locus YML120C, strain ndi1, stronger effect = lower value 0.99 | S. cerevisiae deletion strains, locus YML124C, strain tub3, stronger effect = lower value 1 | S. cerevisiae deletion strains, locus YMR058W, strain fet3, stronger effect = lower value 1.01 | S. cerevisiae deletion strains, locus YMR078C, strain ctf18, stronger effect = lower value 0.959 | S. cerevisiae deletion strains, locus YMR125W, strain sto1, stronger effect = lower value 0.996 | S. cerevisiae deletion strains, locus YMR129W, stronger effect = lower value 1.01 | S. cerevisiae deletion strains, locus YMR205C, strain PFK2, stronger effect = lower value 1.03 | S. cerevisiae deletion strains, locus YMR223W, strain ubp8, stronger effect = lower value 0.962 | S. cerevisiae deletion strains, locus YMR231W, strain pep5, stronger effect = lower value 1.01 | S. cerevisiae deletion strains, locus YMR307W, strain GAS1, stronger effect = lower value 1 | S. cerevisiae deletion strains, locus YNL067W, strain RPL9B, stronger effect = lower value 1 | S. cerevisiae deletion strains, locus YNL071W, strain lat1, stronger effect = lower value 1.01 | S. cerevisiae deletion strains, locus YNL183C, strain NPR1, stronger effect = lower value 0.959 | S. cerevisiae deletion strains, locus YNL209W, strain ssb2, stronger effect = lower value 1 | S. cerevisiae deletion strains, locus YNL233W, strain BNI4, stronger effect = lower value 0.989 | S. cerevisiae deletion strains, locus YNL248C, strain rpa49, stronger effect = lower value 1.03 | S. cerevisiae deletion strains, locus YNL250W, strain rad50, stronger effect = lower value 0.954 | S. cerevisiae deletion strains, locus YNL271C, strain bni1, stronger effect = lower value 0.966 | S. cerevisiae deletion strains, locus YNL298W, strain CLA4, stronger effect = lower value 0.975 | S. cerevisiae deletion strains, locus YNL307C, strain MCK1, stronger effect = lower value 0.972 | S. cerevisiae deletion strains, locus YNL322C, strain KRE1 (second series), stronger effect = lower value 1.02 | S. cerevisiae deletion strains, locus YNL322C, strain KRE1, stronger effect = lower value 0.996 | S. cerevisiae deletion strains, locus YNR049C, strain mso1, stronger effect = lower value 1.01 | S. cerevisiae deletion strains, locus YNR052C, strain pop2, stronger effect = lower value 0.979 | S. cerevisiae deletion strains, locus YOL006C, strain TOP1, stronger effect = lower value 0.965 | S. cerevisiae deletion strains, locus YOL012C, strain htz1 0.596 | S. cerevisiae deletion strains, locus YOL147C, strain pex11, stronger effect = lower value 0.982 | S. cerevisiae deletion strains, locus YOR001W, strain rrp6, stronger effect = lower value 1 | S. cerevisiae deletion strains, locus YOR061W, strain CKA2, stronger effect = lower value 0.985 | S. cerevisiae deletion strains, locus YOR069W, strain VPS5, stronger effect = lower value 0.989 | S. cerevisiae deletion strains, locus YOR070C, strain gyp1, stronger effect = lower value 1 | S. cerevisiae deletion strains, locus YOR080W, strain dia2, stronger effect = lower value 1.01 | S. cerevisiae deletion strains, locus YOR083W, strain WHI5, stronger effect = lower value 0.989 | S. cerevisiae deletion strains, locus YOR106W, strain vam3, stronger effect = lower value 1.02 | S. cerevisiae deletion strains, locus YOR136W, strain idh2, stronger effect = lower value 0.981 | S. cerevisiae deletion strains, locus YOR144C, strain elg1, stronger effect = lower value 0.98 | S. cerevisiae deletion strains, locus YOR184W, strain ser1, stronger effect = lower value 0.971 | S. cerevisiae deletion strains, locus YOR231W, strain MKK1, stronger effect = lower value 0.98 | S. cerevisiae deletion strains, locus YOR265W, strain rbl2, stronger effect = lower value 1.01 | S. cerevisiae deletion strains, locus YOR270C, strain vph1, stronger effect = lower value 1.06 | S. cerevisiae deletion strains, locus YOR290C, strain snf2, stronger effect = lower value 0.992 | S. cerevisiae deletion strains, locus YOR316C, strain cot1, stronger effect = lower value 0.976 | S. cerevisiae deletion strains, locus YPL051W, strain arl3, stronger effect = lower value 1.01 | S. cerevisiae deletion strains, locus YPL078C, strain atp4, stronger effect = lower value 1.01 | S. cerevisiae deletion strains, locus YPL106C, strain sse1, stronger effect = lower value 1 | S. cerevisiae deletion strains, locus YPL240C, strain hsp82, stronger effect = lower value 1.03 | S. cerevisiae deletion strains, locus YPL241C, strain CIN2, stronger effect = lower value 0.998 | S. cerevisiae deletion strains, locus YPL256C, strain CLN2, stronger effect = lower value 0.957 | S. cerevisiae deletion strains, locus YPR119W, strain clb2, stronger effect = lower value 0.978 | S. cerevisiae deletion strains, locus YPR141C, strain kar3, stronger effect = lower value 0.968 | S. cerevisiae deletion strains, locus YPR163C, strain tif3, stronger effect = lower value 0.972 | S. cerevisiae deletion strains, locus YPR167C, strain met16, stronger effect = lower value 0.985 | S. cerevisiae deletion strains, strain wtn01, stronger effect = lower value 0.967 | S. cerevisiae strains, strain wild type, stronger effect = lower value 0.999
